Source: PubChem (National Center for Advancing Translational Sciences (NCATS))
Sampled rows, rich in hits. Any-hit rate of the full collection: about 21%.
Shiga inhibitor – Shiga toxin inhibition. 290,000 tested, 9.2% active. inhibition, % at 38.7 µM. AID 2315. Vero cells, Shiga toxin protein synthesis inhibition reporter; in the data active means inhibition mostly above about 28%, no sharp cut-off; inactive means mostly below about 43%; further: 0% is about no effect
SARS PLpro yeast – SARS-CoV PLP inhibition in yeast; Potency, µM (titrated, usually from 32.9 µM), for the others: at the top dose activity, positive = growth rescue, most hits filed as activators; 330,000 tested, 0.19% active; S. cerevisiae expressing SARS-CoV PLpro, growth rescue; AID 485353; further: potency means the concentration at half of the fitted maximal effect; 0% is about no effect; nearly all actives have a fitted effect of over 55% in size
Pf growth 96h – inhibits malaria parasite growth, 96 h; P. falciparum luciferase reporter growth, 96 h; Potency, µM (doses to about 28.7 µM), without a hit: at the top dose activity change, negative = inhibition, actives largely listed as inhibitors; 320,000 tested, 6.9% active; AID 504834; active means well fitted inhibition curve with a large enough effect; inconclusive means small, poorly fitted or top-dose-only effect, or another doubt; inactive means no such curve, though single readings can be large or run the other way; further: potency means the concentration at half of the fitted maximal effect; on the % scale 0 is the no-effect control and ±100 the full control effect
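96 h incubation, 37 C, 5% CO2, of luciferase-reporter P. falciparum-infected RBCs (2% hematocrit, 0.05% parasitemia final) with test compounds; endpoint luminescence.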
NS1 function inh – inhibitors of influenza NS1 protein function | Potency, µM (series often up to 46.1 µM), for inactives: at the highest dose activity, positive = more growth | 270,000 tested, 0.4% active | AID 2326; further: potency means the concentration at half of the fitted maximal effect; actives are rising curves; nearly all actives have a fitted effect of over 50% in size
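In this qHTS, NS1 from influenza A is expressed in budding yeast, where it slows growth. Cells are switched from glucose to 2% galactose medium (pH 6.0, -URA), treated with compound, and growth recovery is read at OD600.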
Pf growth 48h – P. falciparum growth inhibition at 48 hours (one generation); P. falciparum luciferase growth in erythrocytes, 48 h; Potency, µM (titrated, usually from 28.7 µM), inactives show top-dose activity change, negative = inhibition, usual class: inhibitors; 310,000 tested, 5.9% active; active means well fitted inhibition curve with a large enough effect; inconclusive means small, poorly fitted or top-dose-only effect, or another doubt; inactive means no such curve, though single readings can be large or run the other way; further: potency means the concentration at half of the fitted maximal effect; on the % scale 0 is the no-effect control and ±100 the full control effect
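Firefly luciferase activity from engineered P. falciparum reports growth; inhibitors lower the luminescent signal. Cultures contained 2% hematocrit erythrocytes at 0.1% final parasitemia.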
CHX counter – counter-screen hit for Shiga toxin inhibitors, cycloheximide | cell reporter, cycloheximide protein synthesis inhibition counterscreen | max response, % | 300,000 tested, 12% active | AID 2314; in the data active means max response mostly above about 13%, no sharp cut-off; inactive means mostly below about 14%; further: read at 38.3 µM for the half of the compounds with a filed dose; 0% is about no effect
The depositor's hits bear a star; i = inactive; ? = inconclusive; nt = no result given. Unless noted, the call rests on the fitted dose curve.

SMILES	Shiga inhibitor	SARS PLpro yeast	Pf growth 96h	NS1 function inh	Pf growth 48h	CHX counter
CCCOc1ccc2cc(C(=O)NCc3ccccc3)c(=O)oc2c1	4	-4%	-5%	-9%	-12%	6
O=C(Nc1ccc(F)cc1)c1csc(Cc2ccccc2)n1	104*	-6%	337%	nt	138%	55*
CC(C(=O)Nc1ccccc1Br)c1ccc([N+](=O)[O-])cc1 (configuration not stated)	-2	?	4.1µM*	3%	13µM*	-2
O=c1cc(CSc2nnc(-c3cccnc3)n2-c2ccccc2F)nc2sccn12	-9	2%	9%	27%	-12%	-4
CCOC(=O)C1(Cc2ccc(OC)cc2)CCN(C(=O)c2cc(C)nn2C)CC1	19	2%	-2%	-4%	-11%	14*
COCCCNC(=O)CSc1nc2ccccc2c(=O)n1CCCN1CCCCC1	-7	1%	17%	-3%	22%	-2
Cc1ccccc1-n1c(SCc2c(C)noc2C)nnc1-c1c[nH]c2ccccc12	-4	-5%	15µM*	1%	?	-5
CC(C)COP(=O)(CNC(=O)CN1C(=O)c2ccccc2S1(=O)=O)OCC(C)C	5	3%	-12%	-4%	-10%	-2
CCCCN(C)CCNC(=O)c1c[nH]c2ccc(S(=O)(=O)N(CC)CC)cc2c1=O	19	2%	-19%	1%	3.7µM*	-1
O=C(c1ccc(Cl)cc1)c1oc2ccccc2c1CS(=O)(=O)c1ccccc1	10	3%	10µM*	7%	-3%	13
COc1ccc(C(=O)N2CCN(Cc3ccccn3)CC2)cc1	4	-1%	-5%	0%	3%	-1
COc1ccccc1-c1nnc(SCc2ccccn2)n1C	1	0%	12%	-8%	7%	7
CCCN(C(=O)CCOc1ccc(C(C)(C)C)cc1)c1c(N)n(Cc2ccccc2)c(=O)[nH]c1=O	nt	8%	?	nt	2.6µM*	nt
COc1ccccc1C(=O)NCCC(=O)OCC(=O)Nc1ccc(S(N)(=O)=O)cc1	nt	0%	13%	nt	17%	nt
Cc1ccc(Cc2ccc(C(=O)NNC(N)=S)o2)cc1	22	0%	?	-1%	5%	-3
CN(C)CCCc1cccnc1	nt	nt	nt	0%	nt	nt
CCOc1ccc(CC(=O)C2=C(N3CCOCC3)CC(C)(C)CC2=O)cc1OCC	-8	-1%	6.6µM*	nt	-14%	-2
Cc1ccc(NC(=O)CCCn2c(=O)oc3ccccc32)c(O)c1	16	3%	20%	-12%	?	12*
Cc1c(OC(C)C(=O)NCC(O)c2ccccc2)ccc2c3c(c(=O)oc12)CCC3 (configuration not stated)	-5	-2%	10µM*	-15%	13µM*	-1
COc1ccc(CCNC(=O)N[C@@H](Cc2ccccc2)C(=O)O)cc1	20	1%	3%	-1%	14%	3
Cc1cc2nc(C)n(CCCNC(=O)Nc3ccc(F)cc3)c2cc1C	-19	5%	nt	-3%	12µM*	-4
Cc1ccc(NC2CCCN(C(=O)CCCN3CCCCC3=O)C2)cc1C (configuration not stated)	21	-3%	?	9%	?	13*
C=CCN1C(=O)/C(=C/c2cc(C)n(-c3ccccn3)c2C)C(=O)NC1=S	-10	-4%	29%	19%	-3%	-3
COc1ccc(/C(C)=N/NC(=O)c2nnn(-c3nonc3N)c2-c2ccccc2)cc1	-6	-1%	62%	-10%	6%	-2
COc1ccc(C(c2nnnn2CC2CCCO2)N2CCN(c3ccccc3)CC2)cc1 (configuration not stated)	2	-8%	34%	-10%	?	-4
SMILES	Shiga inhibitor	SARS PLpro yeast	Pf growth 96h	NS1 function inh	Pf growth 48h	CHX counter
CCN1C(=O)[C@@H]2[C@@H](c3ccc(SC4CCCCC4)c(OC)c3)N3CCC[C@@]3(C(=O)OC)[C@@H]2C1=O	nt	-24%	?	nt	8.3µM*	nt
O=C(O)COc1ccc(/C=N/NC(=O)Cc2ccc(Cl)cc2)cc1	5	0%	-21%	1%	?	-2
N#Cc1c(N)sc(=S)c2c1CCN(Cc1ccccc1)C2	-11	-21%	130%	-13%	10µM*	-1
COc1ccc(-c2nc(Cn3c(SCc4ccccc4F)nc4ccncc43)c(C)o2)cc1	-14	?	4.7µM*	9%	nt	-2
Cc1ccc(C(=O)N2CC(=O)Nc3ccc(F)cc3C2c2ccc(F)cc2)cc1[N+](=O)[O-] (configuration not stated)	10	4%	0%	-5%	?	10
COc1ccc2nc(-c3ccc(N(C)C)cc3)sc2c1	25*	nt	nt	nt	nt	32*
COc1ccc([C@H]2CC(=O)C=C(c3ccc(Oc4ccccc4)cc3)C2)cc1OC	nt	-2%	?	nt	?	nt
C[C@H]1COC(=O)[C@H](Cc2ccc(F)cc2)C/C=C\C[C@H](CC(=O)NCCO)C(=O)N1	nt	-6%	nt	nt	nt	nt
Cc1ccc(C2=NN=C(NC(=O)CSc3nnc4c5ccccc5n(C)c4n3)SC2)cc1	30	-82%	18%	6%	3.3µM*	9
O=C(Nc1cccc2ccccc12)c1ccc(F)cc1	52*	2%	45%	-22%	32%	44*
CCCOc1ccc(-c2c(C(=O)N/N=C(\C)c3ccncc3)nnn2-c2nonc2N)cc1	-9	-2%	9.3µM*	29%	?	-11
NS(=O)(=O)c1ccc(O)c(NC(=O)c2ccc([N+](=O)[O-])cc2)c1	68	0%	?	3%	-54%	22*
COc1ccc(N2C(=O)c3cc4ccccc4cc3C2=O)cc1	-5	0%	10µM*	2%	1%	-2
COc1cccc(C(=O)Nc2ccccc2-c2ccccc2)c1	nt	0%	-7%	nt	?	nt
CCOc1ccc(CN(C)C(=O)CCc2ccc(S(=O)(=O)N3CCCCCC3)cc2)cc1	nt	2%	?	nt	13µM*	nt
CN1CCN(c2ccccc2NC(=O)COc2ccc(Br)cc2)CC1	-19	-6%	1.9µM*	-4%	nt	-2
CCn1cc(CN2CCC(C(=O)Nc3cccc(-c4cccc(F)c4)c3)CC2)cn1	-3	3%	0%	-5%	?	-2
CC1(C)CC(=O)C2=C(C1)N1C(=C(C#N)C2c2ccc(Cl)cc2)N=C(N)c2ccccc21 (configuration not stated)	-13	-11%	13µM*	12%	?	-3
CC[C@@]1(O)C[C@H](O[C@H]2C[C@@H](N(C)C)[C@@H](O[C@H]3C[C@@H](O)[C@@H](O[C@H]4CCC(=O)[C@@H](C)O4)[C@@H](C)O3)[C@@H](C)O2)c2c(cc3c(c2O)C(=O)c2c(O)cccc2C3=O)[C@H]1C(=O)OC	nt	nt	0.06µM*	nt	0.085µM*	nt
O=C(N/N=C/c1ccc(-c2cccc([N+](=O)[O-])c2)o1)c1cccs1	6	0%	?	6%	12%	13*
CCCCn1c(N)c(N(CCOC)C(=O)c2ccc(S(=O)(=O)N3CCCCC3)cc2)c(=O)[nH]c1=O	nt	0%	-9%	nt	-3%	nt
Cc1ccc(Nc2nnc(SCc3cc(=O)n4ccsc4n3)s2)c(C)c1	-3	-3%	4.7µM*	-1%	6.6µM*	-4
CCOC(=O)C1(Cc2ccc(OC)cc2)CCN(C(=O)c2cccc3nccnc23)CC1	10	1%	-16%	-10%	-18%	10
Cc1ccc(-c2nnn(CC(=O)N(CC(=O)NC3CCCCC3)c3ccccc3F)n2)o1	-4	6%	59%	-5%	?	-2
Cc1cc(C)nc(SCCc2cccc[n+]2C)n1	nt	nt	nt	2%	nt	nt
